TDP1 cell CPT: growth inhibition of DT40 Tdp1-/-;hTDP1 cells with camptothecin (screen for TDP1 inhibitors). chicken DT40 Tdp1-/-;hTDP1 cells + 20 nM CPT, ATP luminescence, 48 h. Potency, µM (titrated, usually from 46.2 µM), without a hit: at the top dose activity change, negative = growth inhibition, hits mostly inhibitors. 12% of 420,000 active. AID 686979; further: on the % scale 0 is the no-effect control and ±100 the full control effect; nearly all actives have a fitted effect of over 55% in size
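Cell growth measured by CellTiter-Glo luminescence after a minimum 48 h, 37 C compound exposure with 20 nM CPT in Tdp1-knockout DT40 cells stably expressing hTDP1, seeded 400/well; qHTS titration format.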
TDP1 cell noCPT: qHTS for Inhibitors of human tyrosyl-DNA phosphodiesterase 1 (TDP1): qHTS in cells in absence of CPT; DT40 Tdp1-/- hTDP1 cells, no CPT, ATP luminescence, 48 h; Potency, µM (series often up to 46.2 µM), for inactives: top-dose activity change, negative = growth inhibition, most hits filed as inhibitors; 15% of 420,000 active; AID 686978, 2013; further: on the % scale 0 is the no-effect control and ±100 the full control effect; nearly all actives have a fitted effect of over 55% in size
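Chicken DT40 Tdp1-/- cells complemented with human TDP1, screened without camptothecin (DMSO vehicle only), 400 cells/well. Compounds pin-transferred, cells incubated at 37 °C for at least 48 hr. Growth read as ATP-dependent luminescence (CellTiter-Glo, 30 min at RT).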
TGFb inhibitor: inhibitors of TGF-b signaling; HepG2 CAGA-GFP TGF-b/SMAD3 reporter, GFP fluorescence, 18 h; TGF-beta stimulated, 500 pg/mL final; Potency, µM (series often up to 46.1 µM), for the others: at the highest dose activity, negative = inhibition, actives largely listed as inhibitors; 1.2% of 410,000 active; further: on the % scale 0 is the no-effect control and ±100 the full control effect; nearly all actives have a fitted effect of over 65% in size
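Inhibition was scored as loss of TGF-beta-induced (500 pg/mL final, 18 hours, 37 degrees C) GFP in HEPG2 cells carrying a CAGA-GFP reporter, in DMEM with 1% FBS. Well GFP was summed per cell; Activity was normalised to unstimulated and stimulated DMSO wells, then concentration-response fitting.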
HT1080 IDH1KD tx: toxicity to HT-1080 IDH1 knockdown cells (counter line) | AID 686971 | 2% of 360,000 active | Potency, µM (titrated, usually from 46.1 µM), without a hit: at the highest dose activity, negative = toxicity, hits mostly cytotoxic | HT-1080 IDH1 knockdown viability, ATP luminescence, 48 h;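 further: 0% = DMSO wells and -100% = cell-free medium wells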
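Cytotoxicity counter-line: IDH1KD HT-1080, 48 h, CellTiter-Glo. Curves classed by r2, magnitude and activity.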
HT1080NT lethal: kills 2HG-producing HT-1080-NT fibrosarcoma cells | HT-1080-NT fibrosarcoma viability, CellTiter-Glo ATP luminescence, 48 h | Potency, µM (top dose mostly 46.1 µM), without a hit: at the top dose activity, negative = less viability, actives largely listed as cytotoxic | 1.6% of 360,000 active | AID 686970;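 further: NT is the 2HG producing partner of a matched IDH1 knockdown line; 0% = DMSO-treated cells and -100% = media-only wells without cells; nearly all actives have a fitted effect of over 55% in size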
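Viability of the 2HG-overproducing fibrosarcoma line after 48 hours of compound exposure at 37 degrees C was determined by luminescence with CellTiter-Glo, and concentration-effect curves were then fitted and categorized.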
HepG2 viability: HepG2 cytotoxicity, counter-screen for TGF-b inhibitors. HepG2 CAGA-GFP viability, ATP luminescence, 18 h. AID 588856. 0.76% of 410,000 active. Potency, µM (highest dose often 46.1 µM), for the others: at the top dose activity change, negative = cytotoxicity, most hits filed as cytotoxic
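HepG2 CAGA-GFP cells (1000/well, DMEM with 1% FBS) received compound, then TGF-beta at 500 pg/mL final, and were incubated 18 hours at 37 degrees C. Viability was read by CellTiter-Glo luminescence. Media-only wells were set as complete cell-killing and DMSO as no toxicity.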
Numbers without * were called inactive. Rows were chosen to be rich in hits. Some 17% of all compounds tested hit in one or more screens of this group. The call rests on the fitted dose curve; in most records, active means well fitted curve in the direction sought with a large enough effect; inconclusive means small, poorly fitted or top-dose-only effect, or another doubt; inactive means no such curve, though single readings can be large; an effect the other way counts as inactive or inconclusive. Potency means the concentration at half of the fitted maximal effect.

What do the screens show for `O=C(c1ccccc1)N1CCN(C(=O)N2CCOCC2)CC1`?
TDP1 cell CPT: 12%; TDP1 cell noCPT: 2%; TGFb inhibitor: -8%; HT1080 IDH1KD tx: 2%; HT1080NT lethal: 0%; HepG2 viability: 2%

What do the screens show for `CC[C@H](C)/C=C(C)/C=C/C1=CC2=CC(=O)[C@]3(C)OC(=O)[C@@H](C(C)=O)[C@@H]3C2=CO1`?
TDP1 cell CPT: 2.1µM*; TDP1 cell noCPT: -76%; TGFb inhibitor: -27%; HT1080 IDH1KD tx: inconclusive; HT1080NT lethal: -7%; HepG2 viability: -11%

What do the screens show for `C#CCN(C[C@@H]1[C@@H](OC(=O)NCc2ccccc2)[C@@H](OC(=O)NCc2ccccc2)CN(C(=O)OC(C)C)N1C(=O)OC(C)C)S(=O)(=O)c1ccc(C)cc1`?
TDP1 cell CPT: 21µM*; TDP1 cell noCPT: 12µM*; TGFb inhibitor: inconclusive; HT1080 IDH1KD tx: -6%; HT1080NT lethal: -1%; HepG2 viability: 2%

Results for O=C(O)c1cccc(-c2ccccc2)c1O ?
TDP1 cell CPT: 9%; TDP1 cell noCPT: 11%; TGFb inhibitor: 2%; HT1080 IDH1KD tx: 2%; HT1080NT lethal: 4%; HepG2 viability: -29%

Results for CNc1ccc(Br)cc(C(=O)/C=C/c2cccc(OC)c2OC)c1=O ?
TDP1 cell CPT: -13%; TDP1 cell noCPT: 1%; TGFb inhibitor: -2%; HT1080 IDH1KD tx: 5%; HT1080NT lethal: 6%; HepG2 viability: -8%

How did O=C(NCC(c1cccnc1)N1CCc2ccccc21)c1ccc(F)cc1 (stereo not drawn) do in these assays?
TDP1 cell CPT: 23µM*; TDP1 cell noCPT: 18µM*; TGFb inhibitor: inconclusive; HepG2 viability: -32%

Results for Cc1noc(C)c1S(=O)(=O)NC(=O)C1(C)CCN1C(=O)Cc1ccc(Cl)cc1Cl (stereo not drawn) ?
TDP1 cell CPT: 10%; TDP1 cell noCPT: 1%; TGFb inhibitor: 5%; HT1080 IDH1KD tx: 17%; HT1080NT lethal: 11%; HepG2 viability: 3%

How did O=C(COC(=O)c1ccccc1N1C(=O)C2C3CCC(C3)C2C1=O)c1ccccc1 (stereo not drawn) do in these assays?
TDP1 cell CPT: 10%; TDP1 cell noCPT: 6%; TGFb inhibitor: -3%; HT1080 IDH1KD tx: 8%; HT1080NT lethal: 18%; HepG2 viability: -12%

How did CN(C)C(=O)CCc1ccc2c3c([nH]c2c1)[C@]1(CCC2CCCC2)[C@@H](C(=O)N2CCOCC2)C[C@H](CC(=O)NCc2cccc(C(F)(F)F)c2)C(=O)N1CC3 do in these assays?
TDP1 cell CPT: 21µM*; TDP1 cell noCPT: 15µM*; TGFb inhibitor: 11µM*; HT1080 IDH1KD tx: 3%; HT1080NT lethal: -5%; HepG2 viability: -59%

How did Cc1oc2cc([N+](=O)[O-])c(O)c([N+](=O)[O-])c2c1C(=O)c1ccc(Cl)cc1 do in these assays?
TDP1 cell CPT: 23µM*; TDP1 cell noCPT: inconclusive; TGFb inhibitor: -30%; HT1080 IDH1KD tx: -22%; HT1080NT lethal: -18%; HepG2 viability: -46%

What do the screens show for `COc1cccc(Cn2c(=O)c(-c3cccc(C#N)c3)nc3cnc(OC)nc32)c1`?
TDP1 cell CPT: -6%; TDP1 cell noCPT: 30%

What do the screens show for `COc1cccc2c1cc1c(=O)n(CC(=O)N3CCN(c4cc(Cl)ccc4C)CC3)nc(C)n12`?
TDP1 cell CPT: -15%; TDP1 cell noCPT: -22%; TGFb inhibitor: -7%; HepG2 viability: 11%

How did CCSc1ncc(Cl)c(C(=O)N(Cc2ccccc2)c2ccc(OC)cc2)n1 do in these assays?
TDP1 cell CPT: inconclusive; TDP1 cell noCPT: 5.8µM*; HepG2 viability: -27%

What do the screens show for `CCOc1ccc(-n2c(SCC(=O)Nc3ccc(CC)cc3)nc3n[nH]c(C)c3c2=N)cc1`?
TDP1 cell CPT: inconclusive; TDP1 cell noCPT: 21µM*; TGFb inhibitor: inconclusive; HT1080 IDH1KD tx: 18µM*; HT1080NT lethal: inconclusive; HepG2 viability: -54%

Results for COC(=O)C1CC(O)C(O)C(O)C1 (stereo not drawn) ?
TDP1 cell CPT: -3%; TDP1 cell noCPT: -3%; TGFb inhibitor: 6%; HT1080 IDH1KD tx: 8%; HT1080NT lethal: 9%; HepG2 viability: -75%

What do the screens show for `COCc1cccc(-c2csc(C(O)c3ccccc3)n2)c1` (stereo not drawn)?
TDP1 cell CPT: inconclusive; TDP1 cell noCPT: inconclusive; TGFb inhibitor: 2%; HT1080 IDH1KD tx: inconclusive; HT1080NT lethal: inconclusive; HepG2 viability: -1%

How did N#Cc1ccc(C23CC4(C2)[C@H](CN(Cc2cccnc2)[C@@H]4c2ccccc2)C3c2ccccc2)cc1 (stereo partly drawn) do in these assays?
TDP1 cell CPT: 9.2µM*; TDP1 cell noCPT: 7.3µM*; TGFb inhibitor: -24%; HT1080 IDH1KD tx: inconclusive; HT1080NT lethal: -29%; HepG2 viability: -14%

How did O=C(/C=C/c1ccco1)NC(=S)Nc1ccc(N2CCOCC2)c(Cl)c1 do in these assays?
TDP1 cell CPT: 5.2µM*; TDP1 cell noCPT: 4.6µM*; TGFb inhibitor: 7%; HT1080 IDH1KD tx: inconclusive; HT1080NT lethal: inconclusive; HepG2 viability: 0%

Results for Cc1ccc(NC(=O)C2CC2c2ccccc2)c([N+](=O)[O-])c1 (stereo not drawn) ?
TDP1 cell CPT: -25%; TDP1 cell noCPT: -27%; TGFb inhibitor: -10%; HT1080 IDH1KD tx: -4%; HT1080NT lethal: -1%; HepG2 viability: -14%

How did CCCCN(CCCC)S(=O)(=O)c1ccc2oc(C(=O)NCc3ccccc3)c(C)c2c1 do in these assays?
TDP1 cell CPT: 10µM*; TDP1 cell noCPT: 15µM*; TGFb inhibitor: 4%; HepG2 viability: -25%

How did Cc1nn(Cc2ccccc2)c(Cl)c1/C=C/C(=O)OCC(=O)N1CCCC1=O do in these assays?
TDP1 cell CPT: 13%; TDP1 cell noCPT: 17%; TGFb inhibitor: -2%; HT1080 IDH1KD tx: 9%; HT1080NT lethal: 15%; HepG2 viability: 1%

Results for COc1cccc(NC(=O)CN(C)C(=O)COc2ccc3ccccc3c2)c1 ?
TDP1 cell CPT: -18%; TDP1 cell noCPT: -21%; TGFb inhibitor: -1%; HT1080 IDH1KD tx: 12%; HT1080NT lethal: -3%; HepG2 viability: 13%

What do the screens show for `COc1ccc(NS(=O)(=O)c2ccc(Cl)c(N)c2)cc1Br`?
TDP1 cell CPT: 8%; TDP1 cell noCPT: inconclusive; TGFb inhibitor: inconclusive; HT1080 IDH1KD tx: -23%; HT1080NT lethal: -24%; HepG2 viability: -24%

Screens deposited in PubChem BioAssay by National Center for Advancing Translational Sciences (NCATS).
